Test results published in PubChem BioAssay (NCATS).
Where “and” joins values, the source holds several entries; their conditions need not be identical. Equal values may be shown once. Records with an inconclusive call do not appear. Where a structure was tested more than once in an assay, its records may differ in their call. Calls of active or inactive are those of the source. The call rests on the fitted dose curve; in most records, active means well fitted inhibition curve with a large enough effect; inconclusive means small, poorly fitted or top-dose-only effect; inactive means flat fitted curve, though single readings scatter.

System: HEK293
Experiment: Cytotoxic Profiling of Annotated Libraries Using Quantitative High-Throughput Screening (AID 1296008); further: nearly all actives have a fitted effect of over 60% in size
Conditions: Five cell lines viability, CellTiter-Glo ATP luminescence, 48-72 h; max response: active compounds read low
Method in brief: (§1)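 Cells exposed to compounds for 48 or 72 hr at 37 degrees Celsius. Viability read as ATP-coupled luminescence with CellTiter-Glo after 10 min at room temperature.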
On the % scale 0 is the no-effect control and ±100 the full control effect; potency means the concentration at half of the fitted maximal effect.

Structure (SMILES) | Potency | max response | outcome
NC(=O)NO | 0.0526 µM (active) | 4.27% (inactive) | –
NC12CC3CC(CC(C3)C1)C2 | – | 1.92% (inactive) | inactive
CC(C)(C)C(=O)Oc1ccc(S(=O)(=O)Nc2ccccc2C(=O)NCC(=O)O)cc1 | – | -6.47% (inactive) | inactive
Cc1ccc(-c2cc(C(F)(F)F)nn2-c2ccc(S(N)(=O)=O)cc2)cc1 | – | -17.2% (inactive) | –
NCCS(=O)(=O)O | – | -1.38% (inactive) | inactive
CCCNCC(O)COc1ccccc1C(=O)CCc1ccccc1 (configuration not stated) | 21.1 µM (active) | – | –
O=C(c1ccc(F)cc1)C1CCN(CCn2c(=O)[nH]c3ccccc3c2=O)CC1 | – | -0.877% (inactive) and -3.18% (inactive) | –
Cn1cnc2c1c(=O)[nH]c(=O)n2C | 9.35 µM (active) | 1.79% (inactive) | –
C[C@](N)(Cc1ccc(O)c(O)c1)C(=O)O | – | -6.72% (inactive) | inactive
NCCc1cnc[nH]1 | – | 4.08% (inactive) | inactive
Cn1ccc2cc3c(cc21)CCN3C(=O)Nc1cccnc1 | – | -20.9% (inactive) | inactive
CN1CCN(CCCN2c3ccccc3Sc3ccc(Cl)cc32)CC1 | 14.8 µM (active) | – | –

System: HaCat
Experiment: as above
Conditions: Five cell lines viability, CellTiter-Glo ATP luminescence, 48-72 h; max response: active compounds read low
Method in brief: as §1

Structure (SMILES) | max response | outcome
COc1ccc2[nH]cc(CCNC(C)=O)c2c1 | -2.62% (inactive) | inactive
Clc1ccc2nsnc2c1NC1=NCCN1 | 2.64% (inactive) | inactive
NC(=O)OCC(COC(N)=O)c1ccccc1 | – | inactive
COc1ccc2c(c1)c(CC(=O)O)c(C)n2C(=O)c1ccc(Cl)cc1 | -5.33% (inactive) | inactive
Cc1cnc(C(=O)NCCc2ccc(S(=O)(=O)NC(=O)NC3CCCCC3)cc2)cn1 | 0.0058% (inactive) | inactive
CC(C)(Oc1ccc(C2CC2(Cl)Cl)cc1)C(=O)O (configuration not stated) | -0.292% (inactive) | inactive
CN(C)c1nc(N(C)C)nc(N(C)C)n1 | -7.57% (inactive) and -4.4% (inactive) | –
CC(=O)OCC(CCn1cnc2cnc(N)nc21)COC(C)=O | 1.33% (inactive) and 3.92% (inactive) | –
N[C@@H](Cc1c[nH]c2ccc(O)cc12)C(=O)O | – | inactive
O=c1c(O)c(-c2ccc(O)c(O)c2)oc2cc(O)cc(O)c12 | -5.77% (inactive) and -18.7% (inactive) | –
CC[N+](CC)(CC)CCOc1cccc(OCC[N+](CC)(CC)CC)c1OCC[N+](CC)(CC)CC | -16.7% (inactive) | inactive
COc1ccc(C2CNC(=O)C2)cc1OC1CCCC1 (configuration not stated) | -13.7% (inactive) | inactive
NCCCCCC(=O)O | – | inactive
CC1(C)O[C@H]2CC(=O)OC[C@]23[C@H]2CC[C@@]4(C)[C@H](c5ccoc5)OC(=O)[C@H]5O[C@]54[C@]2(C)C(=O)C[C@@H]13 | -5.81% (inactive) | inactive
O=C1N(c2ccccc2)c2ccccc2C1(Cc1ccncc1)Cc1ccncc1 | 2.97% (inactive) | inactive
Cc1cc(C(C)(C)C)c(O)c(C)c1CC1=NCCN1 | -9.17% (inactive) and -0.1% (inactive) | inactive
CC1COc2c(N3CCN(C)CC3)c(F)cc3c(=O)c(C(=O)O)cn1c23 (configuration not stated) | – | inactive

Structure (SMILES) | max response | outcome
CCc1cccc2c3c([nH]c12)C(CC)(CC(=O)O)OCC3 (configuration not stated) | 2.9% (inactive) | inactive
Nc1nc2c(ncn2COC(CO)CO)c(=O)[nH]1 | -15.7% (inactive) | –
CN(C)C(=N)N=C(N)N | – | inactive
C[C@H]1c2cccc(O)c2C(O)=C2C(=O)[C@]3(O)C(O)=C(C(N)=O)C(=O)[C@@H](N(C)C)[C@@H]3[C@@H](O)[C@@H]21 | – | inactive
NC(=O)NO | -18.6% (inactive) | –
NC12CC3CC(CC(C3)C1)C2 | 3.56% (inactive) | inactive
CC(C)(C)C(=O)Oc1ccc(S(=O)(=O)Nc2ccccc2C(=O)NCC(=O)O)cc1 | -9.37% (inactive) | inactive
Cc1ccc(-c2cc(C(F)(F)F)nn2-c2ccc(S(N)(=O)=O)cc2)cc1 | 4.57% (inactive) and -3.85% (inactive) | inactive
NCCS(=O)(=O)O | – | inactive
CCCNCC(O)COc1ccccc1C(=O)CCc1ccccc1 (configuration not stated) | -2.94% (inactive) | inactive
O=C(c1ccc(F)cc1)C1CCN(CCn2c(=O)[nH]c3ccccc3c2=O)CC1 | -0.754% (inactive) and -2.78% (inactive) and -3.98% (inactive) | –
Cn1cnc2c1c(=O)[nH]c(=O)n2C | – | inactive
C[C@](N)(Cc1ccc(O)c(O)c1)C(=O)O | -5.55% (inactive) | inactive
NCCc1cnc[nH]1 | -11% (inactive) and 1.72% (inactive) | –
Cn1ccc2cc3c(cc21)CCN3C(=O)Nc1cccnc1 | -2.9% (inactive) | –
CN1CCN(CCCN2c3ccccc3Sc3ccc(Cl)cc32)CC1 | 0.937% (inactive) | inactive

System: KB-3-1
Experiment: as above
Conditions: Five cell lines viability, CellTiter-Glo ATP luminescence, 48-72 h; max response: active compounds read low
Method in brief: as §1

Structure (SMILES) | max response | outcome | Potency
COc1ccc2[nH]cc(CCNC(C)=O)c2c1 | 5.26% (inactive) and 4.62% (inactive) | – | –
NC(=O)OCC(COC(N)=O)c1ccccc1 | -1.19% (inactive) | – | –
COc1ccc2c(c1)c(CC(=O)O)c(C)n2C(=O)c1ccc(Cl)cc1 | 0.589% (inactive) and -8.59% (inactive) | – | –
CC(C)(Oc1ccc(C2CC2(Cl)Cl)cc1)C(=O)O (configuration not stated) | – | inactive | –
CC(=O)OCC(CCn1cnc2cnc(N)nc21)COC(C)=O | 12.3% (inactive) and 3.49% (inactive) | – | –
N[C@@H](Cc1c[nH]c2ccc(O)cc12)C(=O)O | 5.77% (inactive) and -8.69% (inactive) | – | –
O=c1c(O)c(-c2ccc(O)c(O)c2)oc2cc(O)cc(O)c12 | 4.77% (inactive) and 21.1% (inactive) | – | –
CC[N+](CC)(CC)CCOc1cccc(OCC[N+](CC)(CC)CC)c1OCC[N+](CC)(CC)CC | -10.5% (inactive) and -5.4% (inactive) | – | –
COc1ccc(C2CNC(=O)C2)cc1OC1CCCC1 (configuration not stated) | 0.0275% (inactive) and -1.99% (inactive) | – | –
NCCCCCC(=O)O | 14.6% (inactive) and 4.29% (inactive) | – | –
CC1(C)O[C@H]2CC(=O)OC[C@]23[C@H]2CC[C@@]4(C)[C@H](c5ccoc5)OC(=O)[C@H]5O[C@]54[C@]2(C)C(=O)C[C@@H]13 | -3.61% (inactive) and 0.55% (inactive) | inactive | –
CC1COc2c(N3CCN(C)CC3)c(F)cc3c(=O)c(C(=O)O)cn1c23 (configuration not stated) | 21.2% (inactive) | inactive | –
CCc1cccc2c3c([nH]c12)C(CC)(CC(=O)O)OCC3 (configuration not stated) | -15.8% (inactive) and -6.31% (inactive) | – | –
Nc1nc2c(ncn2COC(CO)CO)c(=O)[nH]1 | 5.82% (inactive) | – | –
CN(C)C(=N)N=C(N)N | -1.82% (inactive) and 7.62% (inactive) | – | –
NC12CC3CC(CC(C3)C1)C2 | 5.54% (inactive) and 19.1% (inactive) | – | –
CC(C)(C)C(=O)Oc1ccc(S(=O)(=O)Nc2ccccc2C(=O)NCC(=O)O)cc1 | -8.85% (inactive) | inactive | –
Cc1ccc(-c2cc(C(F)(F)F)nn2-c2ccc(S(N)(=O)=O)cc2)cc1 | -4.37% (inactive) and -12.4% (inactive) | inactive | –
NCCS(=O)(=O)O | 9.43% (inactive) | – | –
CCCNCC(O)COc1ccccc1C(=O)CCc1ccccc1 (configuration not stated) | -15.9% (inactive) and 1.74% (inactive) | – | –
Cn1cnc2c1c(=O)[nH]c(=O)n2C | 6.57% (inactive) | – | 20.9 µM (active)
C[C@](N)(Cc1ccc(O)c(O)c1)C(=O)O | -5.5% (inactive) and -5.11% (inactive) | – | –
